Data reported in PubChem BioAssay (EPA / NIEHS).
The source made the active and inactive calls. How the source made its calls: active means hit-call score of the fitted dose curve at least 0.9, where 1 is the maximum; inactive means score below 0.9.

What follows are compounds tested against Nuclear respiratory factor 1 (Homo sapiens) (UniProt Q16656) (assay: ATG_NRF1_CIS: Attagene CIS-FACTORIAL HepG2 Assay for human Nuclear Respiratory Factor 1 (NRF1) Orphan Gene (AID 2282987)). Details: HepG2 NRF1 cis-element reporter, Attagene multiplex; actives raise or lower the signal.
Chain of Nuclear respiratory factor 1 (Homo sapiens) (Q16656 whole entry, looked up, the tested form may be a part): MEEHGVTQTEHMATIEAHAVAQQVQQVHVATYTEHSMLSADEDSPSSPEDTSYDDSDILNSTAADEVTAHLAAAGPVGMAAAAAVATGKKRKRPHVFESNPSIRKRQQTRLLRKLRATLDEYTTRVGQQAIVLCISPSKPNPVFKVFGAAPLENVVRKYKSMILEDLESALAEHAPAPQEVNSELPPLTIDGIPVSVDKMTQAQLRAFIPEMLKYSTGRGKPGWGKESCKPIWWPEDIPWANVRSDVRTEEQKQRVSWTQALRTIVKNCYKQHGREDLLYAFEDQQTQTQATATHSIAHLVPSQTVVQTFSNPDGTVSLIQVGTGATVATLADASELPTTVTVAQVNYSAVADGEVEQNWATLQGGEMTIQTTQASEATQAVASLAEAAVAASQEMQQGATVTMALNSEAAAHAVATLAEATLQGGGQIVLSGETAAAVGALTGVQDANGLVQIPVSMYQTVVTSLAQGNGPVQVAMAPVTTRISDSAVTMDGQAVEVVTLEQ
Procedure, shortened: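 Cells (HepG2, transient MRTU transfection) are exposed to compound for 24 h, then RNA isolated and reporter mRNA amplified and fluorescently labelled. Fragments are separated by capillary electrophoresis; signal change is fitted bidirectionally relative to DMSO.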

outcome, inactive:
O=C1CCCCCN1SSN1CCCCCC1=O
CCCCCCCC(C)=O
NC(=O)N=NC(N)=O
C=CC(=O)NC(C)(C)CS(=O)(=O)O
O=C(O)C(c1ccc(Cl)cc1)c1ccc(Cl)cc1
CN1C(=O)N(C)C(O)C1O (stereo not drawn)
[Cl][In]([Cl])[Cl]
S=C(NC1CCCCC1)NC1CCCCC1
Cc1oncc1C(=O)Nc1ccc(C(F)(F)F)cc1
OCCc1ccncc1
CC(=O)OCc1ccco1
CCC(C)C=O (stereo not drawn)
CCOCC(=O)O
